Only a selection was taken, and hits are over-represented in it overall.
Glioma ERSR ind: inducers of ER stress response in human glioma cells. Potency, µM, usual class: activators. U87-MG GRP78 promoter luciferase reporter, 16 h. actives 0.02% (n = 420,000). AID 602332; also: series mostly up to about 76 µM; nearly all actives have a fitted effect of over 35% in size
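ERSR induction read as luciferase luminescence (Bright-Glo, 10 min at room temperature) in stably transfected human U87-MG glioma cells exposed to compounds for 16 h, using GRP78 as sensor.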
Apoferritin bind: candidate novel general anesthetic via apoferritin binding; actives 0.074% (n = 350,000); AID 485281; Potency, µM (series often up to 77.5 µM), actives largely listed as inhibitors; apoferritin/1-aminoanthracene competitive binding, fluorescence; P02791; also: nearly all actives have a fitted effect of over 20% in size
Target sequence (P02791 2-175 limits assumed): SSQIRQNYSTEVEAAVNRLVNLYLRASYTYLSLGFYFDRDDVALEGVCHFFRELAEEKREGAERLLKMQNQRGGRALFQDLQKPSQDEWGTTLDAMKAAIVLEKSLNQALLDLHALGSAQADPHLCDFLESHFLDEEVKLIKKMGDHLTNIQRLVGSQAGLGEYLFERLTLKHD
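Apoferritin-based anesthetic binding model; compound displacement of fluorescent 1-AMA measured as endpoint fluorescence after 10 minutes at room temperature, scaled to free-ligand and complex controls.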
ClpP mod: qHTS Assay for Activators of ClpP; ATP-dependent Clp protease proteolytic subunit (Bacillus subtilis (strain 168)), P80244; purified B. subtilis ClpP, FRET peptide cleavage, 20 min; Potency, µM (series often up to 57.5 µM); actives 1.9% (n = 340,000); AID 651965, 2013; active = well fitted falling curve with a large enough effect; inconclusive = small, poorly fitted or top-dose-only effect; inactive = no such curve, though single readings can be large or run the other way; also: the source files actives as falling curves though it sought activators and does not explain the sign; nearly all actives have a fitted effect of over 65% in size
Target sequence (P80244 whole entry, looked up): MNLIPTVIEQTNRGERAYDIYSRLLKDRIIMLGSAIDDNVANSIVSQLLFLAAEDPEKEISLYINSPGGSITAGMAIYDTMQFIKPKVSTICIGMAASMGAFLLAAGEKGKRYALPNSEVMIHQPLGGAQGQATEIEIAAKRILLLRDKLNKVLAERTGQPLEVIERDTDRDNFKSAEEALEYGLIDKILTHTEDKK
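Purified B. subtilis ClpP, 10 microg/mL final in Tris/HCl pH8 with KCl, BSA, glycerol and Tween-20, cleaved an Abz/nitrotyrosine-quenched decapeptide. Fluorescence (ex 320, em 430) was read at 0 and 20 min at room temperature. Delta was normalized to 5.8 microM ADEP and DMSO/no-enzyme controls.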
N370S GC: inhibitors or activators of N370S glucocerebrosidase for Gaucher disease. Potency, µM (top dose mostly 59.4 µM), most hits filed as inhibitors. N370S GC spleen homogenate, 4MU-glucoside fluorescence. P04062. actives 0.092% (n = 330,000)
Integrin act MD: activators of alpha7 integrin expression for muscular dystrophy; alpha7betagal myoblasts, beta-gal FDG fluorescence, 48 h; Potency, µM (series often up to 38.3 µM), actives largely listed as activators; actives 0.064% (n = 350,000); AID 624291; also: nearly all actives have a fitted effect of over 60% in size
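Alpha7betagal+/- myoblasts (passage 13) were plated 16-24 hr, then exposed to compounds (1:260 dilution of DMSO stock) for 48 hours at 37C. After MPER lysis, β-galactosidase reporter activity was read as FDG fluorescence (ex 480/em 540) after 30 minutes.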
CBFb-RUNX1 inh: blocks binding between human CBF-beta and RUNX1. Q01196+Q13951. AlphaScreen CBFb-His/RUNX1-biotin binding, biochemical. 230,000 tested, under 10 active. AID 1477. Potency, µM (top dose mostly 59.8 µM), usual class: inhibitors
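CBF-beta (His) and RUNX1 (biotin), 30 nM each; 20 min preassociation; + compound, 15 min; + beads 50 ng each (Ni, streptavidin), 90 min; RT; AlphaScreen read.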
A number is an active result; - = inactive; ? = inconclusive; . = not tested or not shown; [ ] = another dose, or the depositor's remark. Unless noted, calls follow the shape of the dose curve; as a rule, active = well fitted curve in the direction sought with a large enough effect; inconclusive = small, poorly fitted or top-dose-only effect, or another doubt; inactive = no such curve, though single readings can be large; an effect the other way counts as inactive or inconclusive.

SMILES	Glioma ERSR ind	Apoferritin bind	ClpP mod	N370S GC	Integrin act MD	CBFb-RUNX1 inh
CS(=O)(=O)N(CC(=O)N/N=C/c1cccc2c1OCCO2)c1ccccc1Br	-	-	?	-	-	-
COc1ccc(-c2cc(C(F)(F)F)n3nc(C(=O)NCCN4CCOCC4)cc3n2)cc1	-	-	-	-	-	-
CCOC(=O)c1c(C)nc2c(c(SC)nn2-c2ccccc2)c1N	-	-	25µM	-	-	-
Cc1ncc2c(c1CNS(=O)(=O)N(C)C)CCN(C(=O)/C=C/c1cccc(F)c1)C2	-	.	.	.	.	.
O=c1[nH]c2cc3c(cc2cc1C(c1nnnn1Cc1ccccc1)N1CCCc2ccccc21)OCO3 (stereo not drawn)	-	-	-	-	-	-
COc1cc(C(=O)OC(COCCC(C)C)CN2CCOCC2)cc(OC)c1OC (stereo not drawn)	-	.	.	.	.	.
COc1ccc(/C=C/c2ccnc3ccccc23)c(OC)c1	-	.	-	.	.	.
Cc1nc2cc(NC(=O)[C@@H]3C[C@@H](Sc4ccccn4)CN3Cc3cccc(Cl)c3)ccc2s1	-	.	.	.	.	.
O=C(NCCCc1ccccc1)c1nn(-c2ccccc2)nc1CO	-	-	-	.	.	.
Cc1oc2cc(O)ccc2c(=O)c1Oc1ccccc1	-	-	11µM	-	-	-
C#CCOCCOCCOCCNc1nc(N2CCN(C(=O)CCCCCCCCCCNC(=O)[C@H]([C@@H](C)CC)n3cc(CCCCCN)nn3)CC2)nc(N2CCN(C(=O)CCCCCCCCCCNC(=O)[C@H]([C@@H](C)CC)n3cc(CCCCN=C(N)N)nn3)CC2)n1	.	.	.	18µM	.	.
CC1CCN(C(=O)CSc2ccc(-c3ccc(F)cc3)nn2)CC1	-	?	31.6µM	-	-	-
CC1=C(C#N)C(c2cccnc2)C2=C(N1)c1ccccc1C2=O (stereo not drawn)	-	-	-	-	-	-
NNC(=O)CNC(=O)c1cccc(Br)c1	-	28µM	-	-	-	-
O=C1CCN(Cc2cccn2-c2ccccn2)CCN1Cc1ccccc1C(F)(F)F	-	.	.	.	.	.
COC(=O)c1c(C)nc(C)c2c(=O)oc3ccccc3c12	-	-	-	-	-	-
O=C(Nc1ccc2nc(SCCOc3ccccc3Cl)sc2c1)c1cccs1	-	-	11.2µM	.	.	.
CC1(C)CC(=O)C2=C(C1)N=C1c3ccccc3C(=O)C1C2c1ccc(Cl)cc1 (stereo not drawn)	-	-	-	14µM	-	?
CC(C)(c1ccccc1)c1ccc(OCCCNCCO)cc1	-	11µM	-	-	-	-
O=Cc1ccc(I)cc1	-	.	-	.	.	.
O=C(CSc1nnc(CNC(=O)c2ccccc2)o1)NCc1ccccc1Cl	-	-	31.6µM	-	-	.
O=C(OCc1ccccc1)c1cccc(-c2nnc(-c3ccccc3)o2)c1	-	-	35µM	.	-	-
Cc1ccc(S(=O)(=O)c2nc(-c3ccccc3Cl)oc2N2CCN(C)CC2)cc1	-	.	-	.	-	.
c1ccc(-c2noc(-c3ccccc3-c3ccccc3)n2)cc1	-	-	-	-	-	?
COc1ccc2c(c1)CCc1cnc(-n3ncc(C(=O)N4CCN(CCO)CC4)c3C3CC3)nc1-2	-	.	.	.	.	.
SMILES	Glioma ERSR ind	Apoferritin bind	ClpP mod	N370S GC	Integrin act MD	CBFb-RUNX1 inh
CC(=O)Nc1ccc(NC(=O)Nc2ccc(C)c(C)c2)cc1	-	-	-	-	-	-
Cc1c(C(=O)O)cccc1-n1c(C)cc(/C=N/Nc2ccc([N+](=O)[O-])cn2)c1C	-	-	-	-	2.8µM	?
N#Cc1nc(NCCCCO)nc(Nc2ccccc2)n1	.	-	.	.	.	.
CC(=O)Nc1cc(C(=O)N2CCN(C(=O)c3ccco3)CC2)cc2ncn(CCc3ccccn3)c12	-	.	.	.	.	.
Cc1nnc2c3ccccc3nc(Nc3cccc(O)c3)n12	-	-	-	.	.	.
Cc1ccnc(NS(=O)(=O)Cc2ccccc2)c1	-	-	40µM	-	-	-
CC(C)c1c(C(=O)N(C)Cc2cccc3ncccc23)cnn1-c1nccc(-c2ccco2)n1	-	.	.	.	.	.
Cc1ccc(CN2CCC(C3(c4ccccn4)NC(=O)N(CC4CCCO4)C3=O)CC2)cc1C (stereo not drawn)	-	.	.	.	.	.
CCOC(=O)N1CCN(C(=O)COc2ccc3c(c2)C(=O)CC2(CCN(C(C)=O)CC2)O3)CC1	-	-	16µM	-	-	-
Cc1ccc2nc(NC(=O)CSc3nncc(=O)n3N)sc2c1	-	-	25µM	-	-	?
O=c1[nH]c2cc3c(cc2cc1CN(CCc1ccccc1)Cc1nnnn1CC1CCCO1)OCO3 (stereo not drawn)	-	-	25.1µM	-	-	-
COC(=O)c1cc(-c2c(C)oc3cc(O)ccc3c2=O)c(C)o1	-	-	25µM	-	-	-
NC(=S)NN=C1CSSC1	35µM	.	-	.	-	.
Cc1cnn(-c2nc(-c3cccs3)cc(C(F)(F)F)n2)c1	-	-	-	?	-	-
Cc1c(C(=O)NCc2ccoc2)oc2ccc3c(c12)C(=O)CC(C)(C)O3	-	-	28.2µM	-	-	-
C#CCN(C1CCCC1)S(=O)(=O)C=C	-	.	-	.	.	.
Cc1cccc2[nH]c3c(N4CCN(C(=O)c5ccco5)CC4)ncnc3c12	-	?	31.6µM	-	-	-
O=C(Nc1ccc2nn(-c3ccccc3)nc2c1)c1ccc2c(c1)OCCO2	-	-	8.9µM	-	-	-
COc1ccc(NC(=O)COC(=O)c2cc(SC)ccc2Cl)c(OC)c1	-	-	-	-	-	-
CCn1nc(C)c(/C=N/NC(=O)c2ccoc2C)c1C	-	-	15.8µM	-	-	-
COc1cc(/C=C2\SC(=S)N(C(C(=O)O)c3ccccc3)C2=O)cc(OC)c1OC (stereo not drawn)	31.6µM	-	.	-	-	-
CO[C@H]1[C@H](NC(=O)c2ccco2)c2ccccc2C12CCN(Cc1cnn(-c3ccccc3)c1)CC2	-	.	.	.	.	.
Fc1ccccc1-c1ccc(-c2nc3ccc(Cl)cn3c2Nc2ccc(Cl)cc2)o1	.	.	-	.	.	.
Cc1cc(NC(=O)NC(=O)c2ccccc2NC(=O)CN)ccc1Oc1ncc(Br)cn1	-	.	18µM	.	-	.
CN(C)/[N+]([O-])=N/Oc1ccc([N+](=O)[O-])cc1C(F)(F)F	-	.	.	.	.	.
SMILES	Glioma ERSR ind	Apoferritin bind	ClpP mod	N370S GC	Integrin act MD	CBFb-RUNX1 inh
O=C(COC(=O)Cn1cnc2ccccc21)Nc1cccc([N+](=O)[O-])c1	-	-	.	-	11µM	-
Cc1ccc(-c2cc(C(F)(F)F)c(C#N)c(SCCC#N)n2)o1	-	-	4.5µM	-	-	-
COc1ccc(C(=O)C[n+]2cccc3cc(C)ccc32)cc1	-	-	.	-	-	.
Cc1ccc2nc(-c3ccc(NC(=O)COC(=O)c4ccc([N+](=O)[O-])o4)cc3)sc2c1	-	-	28µM	-	-	-
CNc1cc([N+](=O)[O-])ccc1OCc1ccccc1	-	-	-	-	4.5µM	-
COc1ccc(-n2c(CNC(=O)c3ccc(OC)cc3OC)nnc2SC)cc1	-	.	.	.	.	.
Cc1cc(OCC(=O)Nc2cccc(S(=O)(=O)NC3=NCCCCC3)c2)ccc1Cl	-	-	-	-	-	-
